Most compounds without a hit are left out; they make up all but 2.4% or so of the library.
CHO-K1 Ca PAM = counter-screen for M1 PAMs: effect in parental CHO-K1 cells; ATP EC20, Fluo-8 calcium fluorescence; 0% at ATP EC20, 100% at ATP max; activation, % at 3 µM; 0.02% of 360,000 active;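 active = activation above the run cutoff, the mean activation of all test compounds plus 3 SD, cut at about 40% in these data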;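 note: peak over basal fluorescence ratio in a 140 s read after ATP addition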
M1 ag = activates human CHRM1 receptor | P11229 | CHO-K1 hM1, Fluo-8 calcium fluorescence, agonist mode; 0% DMSO, 100% acetylcholine EC100 | activation, % at 3 µM | 0.33% of 360,000 active;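 active = activation above the run's mean compound activation plus 3 SD, cut at about 16% in these data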;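 note: peak over basal fluorescence ratio within a 140 s kinetic read after compound addition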
Target sequence (P11229 whole entry, looked up): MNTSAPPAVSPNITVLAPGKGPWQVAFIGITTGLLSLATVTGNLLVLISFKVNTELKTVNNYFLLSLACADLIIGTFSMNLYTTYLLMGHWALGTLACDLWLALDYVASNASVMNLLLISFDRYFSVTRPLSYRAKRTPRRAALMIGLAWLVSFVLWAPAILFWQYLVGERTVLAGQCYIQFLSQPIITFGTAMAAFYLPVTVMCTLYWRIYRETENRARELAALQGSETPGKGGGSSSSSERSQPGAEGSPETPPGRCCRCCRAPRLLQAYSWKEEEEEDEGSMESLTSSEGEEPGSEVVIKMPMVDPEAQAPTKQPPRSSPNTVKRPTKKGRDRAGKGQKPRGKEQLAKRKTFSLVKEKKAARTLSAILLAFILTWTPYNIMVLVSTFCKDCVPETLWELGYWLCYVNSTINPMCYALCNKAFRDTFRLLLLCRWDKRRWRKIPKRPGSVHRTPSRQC
CHO-K1 Ca antag = M1 antagonist counterscreen hit in parental CHO-K1 cells | 0.6% of 360,000 active | ATP-induced calcium, Fluo-8 fluorescence | inhibition, % at 3 µM | AID 602250;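 active = inhibition above a per-plate cutoff, the plate's mean sample inhibition plus 3 SD, cut at about 24% in these data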;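 note: 0% = DMSO plus EC80 ATP and 100% = DMSO alone without ATP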
M1 antag = human CHRM1 antagonism; AID 588852; inhibition, % at 3 µM; CHO-K1 hM1, Fluo-8 calcium fluorescence, ACh EC80 antagonist; 1.3% of 360,000 active; P11229;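 active = percent inhibition above its own plate's cutoff, namely the mean of that plate's compound wells plus 3 SD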;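 note: peak over basal fluorescence ratio during 140 s after agonist addition; 0% = ACh EC80 plus DMSO and 100% = DMSO alone without agonist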
M1 ag parental = nonselective activator or artifact in parental CHO-K1 cells. activation, % at 3 µM. 0.48% of 360,000 active. Fluo-8 calcium fluorescence; scaled to maximal ATP response, vehicle zero; in the data active = activation above about 15%;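 note: untransfected CHO-K1 host cells lacking M1 receptor as counterscreen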
CHRM1 PAM = positive allosteric modulators of human M1 muscarinic receptor; P11229; CHO-K1 hM1, Fluo-8 calcium fluorescence, ACh EC20; 0% = ACh EC20, 100% = maximal ACh; activation, % at 3 µM; 0.088% of 360,000 active; AID 588819; in the data active = activation above about 19%, passing the limit was not always enough
* hit, by the source's call.

SMILES	CHO-K1 Ca PAM	M1 ag	CHO-K1 Ca antag	M1 antag	M1 ag parental	CHRM1 PAM
CCC(=O)n1nc(-c2ccc(Cl)cc2)nc1NCc1ccccc1	6	-2	-7	-5	1	2
Cn1c(=O)c(NC2CCCCC2)c2c3c(cccc31)C(=O)c1ccccc1-2	3	13	11	16	16*	-14
Cc1ccc(OCCCN2C(=O)C(=O)c3cccc(C)c32)cc1	21	14	-8	-12	1	11
Cc1ccc2nc(SCC(=O)Nc3cccc([N+](=O)[O-])c3)[nH]c2c1	11	-5	-1	5	16*	1
COc1cccc(NC(=O)Nc2ccc(C(C)(C)C)cc2)c1	-15	-4	46*	26*	19*	-23
COc1ccccc1NS(=O)(=O)c1ccc(NC(=O)c2nc3nc(C)cc(C(F)F)n3n2)cc1	19	-3	-9	-7	3	3
Cc1ccc(C#CC[N+]2(CC#Cc3ccc(C)cc3)CCCCC2)cc1	0	-10	6	48*	0	-27
N#Cc1ccc(-c2ccco2)nc1SCC(=O)c1ccc(Cl)cc1	12	-2	-7	8	4	-1
Clc1cccc(CNc2ccn3nc(-c4ccco4)cc3n2)c1	-13	1	26*	-16	-1	16
FC(F)(F)c1cnc2c(c1)[nH]c(=S)n2-c1ccc(Cl)cc1	5	0	2	20	16*	-20
C=COC(=O)CSc1snc(SCC(=O)OC)c1C#N	11	-4	-6	-9	0	6
O=[N+]([O-])c1cnn(-c2nc(-c3cccs3)cc(C(F)(F)F)n2)c1	-2	-3	-11	-4	1	4
CCOC(=O)COc1nc(-c2ccccc2)cc(-c2ccco2)c1C#N	15	-5	0	40*	1	-22
S=C(NCc1ccco1)Nc1ccc(Br)cc1Cl	9	-9	-3	-2	7	-4
C[C@@H]1CN([C@H](C)CO)C(=O)CCCn2nncc2CO[C@H]1CN(C)Cc1ccc(Oc2ccccc2)cc1	15	-11	-6	54*	1	-32
CCOC(=O)C(=O)Nc1nnc(C2CCCCC2)s1	10	-2	-9	-25	0	8
OC(c1ccccc1)c1ncc(-c2ccc(Oc3ccccc3)cc2)[nH]1 (stereo unspecified)	-13	1	10	-6	0	3
CCn1c2ccccc2c2cc(NC(C)=O)ccc21	15	-5	-13	-6	0	4
O=C(O)CNC(=O)c1ccccc1F	-5	0	11	-2	0	6
CCCn1nnnc1NCc1ccc(N2CCCC2)cc1	8	-7	-10	58*	0	-27
CCS(=O)(=O)N1CCN(c2ncnc3sc(C)c(C)c23)CC1	18	-2	-21	-17	4	3
CCOC(=O)c1ccc(Oc2c(C)oc3c(CN4CCN(C)CC4)c(O)ccc3c2=O)cc1	13	-4	-1	9	0	-8
COc1ccc(-c2cc(C(=O)N(C)CC(=O)Nc3cccc(F)c3)c3ccccc3n2)cc1OC	-11	3	14	37*	9	-15
Cc1cccc(-n2[nH]c(C)c(C=Nc3ccc4[nH]c(=O)[nH]c4c3)c2=O)c1	-15	-1	28*	6	0	-5
COc1ccc(CC2(CO)CCN(Cc3cnn(-c4ccccc4)c3)CC2)cc1	12	-13	-7	-3	3	4
SMILES	CHO-K1 Ca PAM	M1 ag	CHO-K1 Ca antag	M1 antag	M1 ag parental	CHRM1 PAM
CC1CN(S(=O)(=O)c2ccc(C(=O)Nc3ccccc3F)cc2)CC(C)O1 (stereo unspecified)	21	0	-16	-3	1	9
COc1ccc(CCC(C)NC2C3CC4CC(C3)CC2C4)cc1 (stereo unspecified)	-4	-7	4	99*	1	-22
CCN1C(=NCCN2CCOCC2)N[C@@H](c2ccccc2)C(C(=O)OC)=C1C	-21	-10	26*	5	-1	-10
Cc1ccc(CN(C(=O)CNC(=O)c2cccs2)C(C(=O)NCC2CCCO2)c2ccccc2)cc1 (stereo unspecified)	3	-1	-3	43*	7	-27
Cc1cc(C(=O)Nc2sc(C)c(-c3ccc(F)cc3)c2C(N)=O)no1	-5	-1	10	1	0	5
COc1ccc(OCCOC(=O)Nc2ccccc2)cc1	4	-4	4	31*	1	-1
CC(=O)c1ccc(N2CCN(C(=O)c3nn(C)c4c3CS(=O)(=O)c3ccccc3-4)CC2)cc1	-11	2	-2	4	16*	-4
Cc1ccc(CC(=O)Nc2cccc([N+](=O)[O-])c2)cc1	16	-7	-3	-6	18*	7
O=[N+]([O-])c1ccc(Cl)c(CN2CCN(c3ncccn3)CC2)c1	16	-8	-3	-27	0	15
CCN1CCN(CC(=O)Nc2ccc(S(=O)(=O)N3C(C)CCCC3C)cc2)CC1 (stereo unspecified)	5	-11	-12	24*	1	-24
COc1ccc(Br)c(C(=O)Nc2cccc(Cl)c2Cl)c1	-14	-8	31*	12	0	-9
CCOC(=O)C1=C(Cc2ccc(OC)cc2)C(=O)c2ccccc2C1=O	-2	8	25*	36*	15*	-9
COc1ccc(C(=O)NC(=S)NNC(=O)c2ccc(C)cc2)cc1	-25	87*	14	31	82*	-21
CN(CC(=O)NCc1ccccc1)CC(=O)Nc1ccc(Cl)c(C(F)(F)F)c1	13	13	-7	15	13	-4
Cc1ccc(-n2cc(-c3ccccc3)c3c(N4CCOCC4)ncnc32)cc1	-4	-3	7	43*	4	-12
CCCCN(C(=O)CSc1nnc(-c2ccc(OC)cc2)n1C(C)C)c1c(N)n(Cc2ccccc2)c(=O)[nH]c1=O	9	-9	-4	-15	-1	14
O=C(NCc1ccncc1)C(=O)NCC1OCCCN1S(=O)(=O)c1cc(F)ccc1F (stereo unspecified)	-18	-4	5	6	0	-2
CC(=O)NC(=S)Nc1ccc(NC(=S)NC(=O)c2cccs2)cc1	12	-1	-5	-4	1	3
Cc1ccc(C(=O)NCCSc2snnc2C)cc1	-5	-5	43*	2	0	-5

Screening results as filed in PubChem.
